Source: PubChem BioAssay AID624417 (National Center for Advancing Translational Sciences (NCATS), 2012)
Out of some 410,000 compounds screened, about 6,400 (1.6%) were called active. Inconclusive results (about 20%) are left out. The call rests on the fitted dose curve; in most records, active means well fitted inhibition curve with a large enough effect; inconclusive means small, poorly fitted or top-dose-only effect; inactive means no such curve, though single readings can be large or run the other way. The sample as a whole holds a higher share of actives than the screen did.

biological target: Glucagon-like peptide 1 receptor (Homo sapiens) (UniProt P43220); experiment: qHTS of GLP-1 Receptor Inverse Agonists (Inhibition Mode); settings: HEK293 GLP-1R CRE-luciferase, luminescence, 24 h, GLP-1R form is constitutively active; series mostly up to 38.3 µM; activity change, negative = inhibition: at the top concentration; further: nearly all actives have a fitted effect of over 55% in size
Sequence (P43220 whole entry, looked up): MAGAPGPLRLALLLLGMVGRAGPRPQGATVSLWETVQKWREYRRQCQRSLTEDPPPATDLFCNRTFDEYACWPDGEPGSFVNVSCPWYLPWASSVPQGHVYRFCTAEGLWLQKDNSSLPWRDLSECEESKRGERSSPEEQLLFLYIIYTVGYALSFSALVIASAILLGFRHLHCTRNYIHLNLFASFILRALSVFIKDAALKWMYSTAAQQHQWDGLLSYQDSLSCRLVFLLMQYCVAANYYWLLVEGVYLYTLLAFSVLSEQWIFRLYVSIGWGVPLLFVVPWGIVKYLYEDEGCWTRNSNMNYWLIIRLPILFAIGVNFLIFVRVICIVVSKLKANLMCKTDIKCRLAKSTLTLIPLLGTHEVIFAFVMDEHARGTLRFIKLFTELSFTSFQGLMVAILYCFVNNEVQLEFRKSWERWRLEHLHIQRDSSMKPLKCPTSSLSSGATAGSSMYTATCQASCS
Outline: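 HEK293 cells stably co-expressing constitutively active GLP-1R and a cAMP-responsive luciferase reporter were seeded in DMEM with 10% Nu serum, given compounds after 12 h, and incubated 24 h at 37 deg C. Luminescence was then read.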
On the % scale 0 is the no-effect control and ±100 the full control effect; potency means the concentration at half of the fitted maximal effect.

SMILES	Potency	activity change, negative = inhibition
CCOc1ccc(Cl)cc1-c1cc(C(=O)NCc2cccs2)[nH]n1	–	-27.5% (inactive)
C[C@H]1CN([C@@H](C)CO)C(=O)c2cc(Br)cnc2O[C@H]1CN(C)S(=O)(=O)c1cccs1	–	5.81% (inactive)
COc1ccc(NC(=S)N2CCC(NC(=O)c3cccc(F)c3)CC2)cc1	–	10.9% (inactive)
COc1nc(NC2CCCCC2)nc(N2CCCCCC2)n1	5.01 µM (active)	–
CCN(CC)CCNC(=O)c1ccc(NC(=O)c2c(F)cccc2Cl)cc1	–	-15.9% (inactive)
CCc1noc(C)c1C(=O)Nc1nc2ccc(OC)cc2s1	–	0.249% (inactive)
O=C(Nc1ccccc1N1CCCC1)c1ccc2ccccc2c1	–	4.76% (inactive)
CCOC(=O)N1C(=O)C[C@](Sc2ccc(C)cc2)(C(=O)OC)[C@H]1c1ccccc1	–	5.79% (inactive)
COc1cccc2sc(N(CCCN(C)C)C(=O)C(c3ccccc3)c3ccccc3)nc12	5.62 µM (active)	–
O[C@H]1CN(Cc2cccs2)[C@@H](c2ccc(Cl)cc2)C[C@@H]1n1cc(C2CC2)nn1	–	1.31% (inactive)
Cc1nc(C(F)(F)F)ccc1C(=O)N1CCC1(C)C(=O)NS(=O)(=O)c1ccccc1Cl (centres undefined)	–	15.1% (inactive)
Cc1ccccc1CNC(=O)c1ccc(NC(=O)N2CCCCc3ccccc32)cc1	–	2.26% (inactive)
CCc1ccc(N(CC(=O)NCc2cccnc2)S(=O)(=O)c2ccccc2)cc1	–	-16.9% (inactive)
CCC(Oc1ccccc1)C(=O)OCC(=O)Nc1c(C)nn(-c2ccccc2)c1C (centres undefined)	–	0.193% (inactive)
CCCN(CC1COc2ccccc2O1)C(=S)Nc1ccc(C)cc1 (centres undefined)	11.2 µM (active)	–
Cc1cc2ncn(CCCCOc3ccccc3)c2cc1C	10 µM (active)	–
CC1(C(=O)Nc2ccccc2Br)CCN1C(=O)CC1CC1 (centres undefined)	–	8.34% (inactive)
CN1CCN(C(=O)c2ccc(NC(=O)c3ccc(Br)o3)cc2)CC1	–	22.9% (inactive)
Cc1cccc(N(CC(=O)N2CCCC2)S(C)(=O)=O)c1C	–	6.73% (inactive)
COC(=O)c1ccc(C(NC(=O)OCc2ccccc2)/C(F)=C/[C@@H](C)C(=O)O)cc1 (some centres undefined)	–	16.1% (inactive)
O=C(COC(=O)c1cncc(Br)c1)Nc1ccc(S(=O)(=O)N2CCOCC2)cc1	–	-0.0324% (inactive)
Cc1ccc2cccc([N+](=O)[O-])c2n1	–	8.75% (inactive)

SMILES	Potency	activity change, negative = inhibition
CCc1ccccc1OCC(=O)Nc1ccc(C)c(S(=O)(=O)N2CCCCCC2)c1	8.91 µM (active)	–
CCc1nc2ccc(C(=O)N(C)CCN(C)C)cn2c1N(CC)CCOC	–	21.2% (inactive)
Cc1ccc(CN(Cc2cccnc2)C(=S)Nc2cc(Cl)ccc2C)cc1	10 µM (active)	–
Cc1ccc(C(=O)Nc2c(-c3ccccc3)[nH][nH]c2=O)cc1	–	8.15% (inactive)
COc1ccc(NC(=O)[C@H](NC(=O)[C@@H]2Cc3ccccc3CN2)c2ccccc2)cc1	–	-22.4% (inactive)
Cc1cc(Br)cn2c(Cc3ccsc3)c(-c3ccc(C#N)cc3)nc12	–	-7.25% (inactive)
C/C(=N/NC(=S)Nc1ccccc1)c1ccc2c(c1)OCO2	3.16 µM (active)	–
CCCNC(=O)c1cc(C2CCCCN2C(=O)OC)on1 (centres undefined)	–	33.7% (inactive)
CC(=O)c1nn(-c2ccccc2)c(=Nc2ccccc2)cc1C	–	1.43% (inactive)
CCCCN1C(=O)C(CC(=O)NCc2cccs2)CC(C(=O)N2CCCCCC2)=C1C (centres undefined)	–	32.5% (inactive)
OC(COc1ccc(F)cc1Cl)CN1CCc2ccccc2C1 (centres undefined)	10 µM (active)	–
Nc1ncnc2c1ncn2[C@@H]1O[C@H](C(=O)N2CCSC2)[C@@H](O)[C@H]1O	–	0.629% (inactive)
O=[N+]([O-])c1ccc(N2CCOCC2)cc1	–	2.47% (inactive)
Cc1cccc(C(=O)OCC(=O)Nc2sccc2C(N)=O)c1C	–	-14.6% (inactive)
COc1cc(CNC2CCCC2)c(Br)cc1OCc1ccccc1	3.16 µM (active)	–
Cc1ccc(S(=O)(=O)NCCC(=O)Nc2ccc(C)c(Cl)c2)cc1C	7.08 µM (active)	–
CC1=C(C(=O)Nc2cccc(C(=O)NCC(C)c3ccccc3)c2)SCCO1 (centres undefined)	–	-20.5% (inactive)
Cc1nc(SCc2ccc(F)cc2)c([N+](=O)[O-])[nH]1	–	11.3% (inactive)
OC(c1ccc(Cl)c(F)c1)c1ncc(-c2ccccc2Cl)[nH]1 (centres undefined)	–	-21.2% (inactive)
C[C@H](NC(=O)CC[C@H]1O[C@@H](n2ccc(=O)[nH]c2=O)[C@H](O)[C@@H]1O)c1cccc2ccccc12	–	17.6% (inactive)
Cc1cccc(CN2CCN(C3CN(Cc4cn(Cc5ccccc5F)nn4)S(=O)(=O)C3)CC2)c1 (centres undefined)	–	-2.68% (inactive)
O=C(NNC(=O)c1ccccc1O)c1ccccc1O	5.01 µM (active)	–

SMILES	Potency	activity change, negative = inhibition
CN(C(=O)CC(NC(=O)c1ccccc1)(c1ccccc1)c1ccccc1)c1ccccc1	12.6 µM (active)	–
CCCNC(=O)C1(C)CCN1C(=O)C1(c2ccccc2)CC1 (centres undefined)	–	9.22% (inactive)
CCCCn1c(CN2CCN(CCO)CC2)nc2ccccc21	–	2.47% (inactive)
CC(C)Oc1c(Br)cc(Br)cc1/C=N/NC(N)=S	2.51 µM (active)	–
CCOC(=O)c1[nH]ncc1CN1CCCC(C(=O)c2ccc(OC)cc2C)C1 (centres undefined)	–	-2.62% (inactive)
CCOn1c(SC(C)C)nc2ccccc2c1=O	–	-1.53% (inactive)
COc1ccc(C(=O)ON=C2c3ccccc3-c3ccccc32)cc1OC	–	21.9% (inactive)
Cc1ccc(S(=O)(=O)N2C[C@@H](C)[C@]3(C2)[C@H](O)[C@H](OC(=O)NCc2ccccc2)C[C@H]2C(=O)N(c4ccccc4)C(=O)[C@H]23)cc1	–	-29.8% (inactive)
CCOC(=O)c1cc(-c2sc(NC(=O)c3ccccc3)nc2C)n(CCO)n1	–	4.4% (inactive)
CN(c1ccccc1)S(=O)(=O)c1cccc(C(=O)NNC(=O)c2ccncc2)c1	–	4.37% (inactive)
CCOC(=O)N1CCN(Cc2nc(Cc3cccc(C(F)(F)F)c3)no2)CC1	–	-5.14% (inactive)
COc1ccc(Nc2nnc(C)c3ccccc23)cc1	–	17.4% (inactive)
COc1ccc(C(=O)NCCCN2CCOCC2)cc1Br	–	3.74% (inactive)
COc1ccc(C(=O)N(Cc2ccc(N(C)C)cc2)C2CCS(=O)(=O)C2)cc1 (centres undefined)	–	11.2% (inactive)
CC(=O)Nc1ccc(NC(=O)C2CCCN2S(=O)(=O)c2cccc(C(F)(F)F)c2)cc1 (centres undefined)	–	-10.5% (inactive)
Nc1[nH]c(C(=O)c2ccccc2)c(-c2ccncc2)c1C(=O)NCc1cccc2ccccc12	–	-23.5% (inactive)
CCNC(=O)CCc1nc(-c2ccc(C(C)(C)C)cc2)no1	7.94 µM (active)	–
O=C(NCc1ccccc1)C1c2ccccc2OCC(=O)N1CCCN1CCOCC1 (centres undefined)	–	20.2% (inactive)
NC(=O)Cn1cc(/C=N\NS(=O)(=O)c2ccccc2)c2ccccc21	–	-27.9% (inactive)
CC(C)CC1C(=O)N(Cc2cn(CC3CCCCC3)nn2)CCS(=O)(=O)N1Cc1ccc(-c2ccc(Cl)cc2)cc1 (centres undefined)	–	-7.5% (inactive)
